# Data from PubChem BioAssay (Tox21).
# The source made the active and inactive calls. The call rests on the fitted dose curve; in most records, active means well fitted curve in the direction sought with a large enough effect in the signal ratio in the repeat runs (not every such curve was filed as active); inconclusive means weak or mixed curves, or effect the other way; inactive means no such curve, though single readings can be large or run the other way; the % refers to the signal ratio.
# Molecular target: Estrogen receptor (Homo sapiens) (UniProt P03372)
# Sequence (P03372 whole entry, looked up): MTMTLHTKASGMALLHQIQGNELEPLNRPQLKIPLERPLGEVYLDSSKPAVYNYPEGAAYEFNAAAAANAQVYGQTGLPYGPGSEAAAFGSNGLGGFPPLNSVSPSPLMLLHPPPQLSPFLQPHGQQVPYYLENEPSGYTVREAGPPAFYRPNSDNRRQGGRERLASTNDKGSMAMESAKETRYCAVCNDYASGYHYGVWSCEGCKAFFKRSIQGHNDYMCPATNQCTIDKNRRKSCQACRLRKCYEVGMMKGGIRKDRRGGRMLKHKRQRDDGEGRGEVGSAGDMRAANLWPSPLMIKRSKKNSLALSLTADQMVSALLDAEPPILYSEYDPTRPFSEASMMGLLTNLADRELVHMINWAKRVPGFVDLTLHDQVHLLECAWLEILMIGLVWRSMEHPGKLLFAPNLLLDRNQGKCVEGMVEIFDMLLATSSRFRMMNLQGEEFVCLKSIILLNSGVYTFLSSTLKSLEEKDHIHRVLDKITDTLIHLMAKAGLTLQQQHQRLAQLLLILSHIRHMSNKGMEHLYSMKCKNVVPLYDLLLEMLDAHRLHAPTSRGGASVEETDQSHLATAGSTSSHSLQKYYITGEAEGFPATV
# Experiment: qHTS assay to identify small molecule antagonists of the estrogen receptor alpha (ER-alpha) signaling pathway (AID 743069)
# Details: HEK293 ER-alpha-UAS-bla, beta-lactamase ratio, antagonist mode; series mostly up to 69.4 µM; activity, negative = inhibition: at the top concentration
# Description: National Center for Advancing Translational Sciences [NCATS]
# NIH Chemical Genomics Center [NCGC]
# U.S. Environmental Protection Agency [EPA]
# National Institutes of Environmental Health Sciences [NIEHS]
# National Toxicology Program [NTP]
# U.S. Food and Drug Administration [FDA]
# Estrogen receptor (ER), a nuclear hormone receptor, plays an important role in development, metabolic homeostasis and reproduction. Two subtypes of ER, ER-alpha and ER-beta have similar expression patterns with some uniqueness in both types. Endocrine disrupting chemicals (EDCs) and their interactions with steroid hormone receptors like ER causes disruption of normal endocrine function. To identify the compounds that inhibit ER signaling, an ER-alpha-UAS-bla GripTiteTM cell line (Invitrogen, Carlsbad, CA, USA) containing a beta-lactamase reporter gene under the control of an Upstream Activator Sequence (UAS) stably integrated into HEK293 cells was used to screen the Tox21 10K compound library.
# Tox21 Assay Protocol Summary:
# ER-alpha-bla cells were cultured in assay medium containing 2% charcoal stripped FBS overnight in the culture flasks before the assay was performed. The cells were dispensed at 5,000 cells/5 uL of assay medium per well into black wall/clear-bottom 1536-well plates using a Multidrop Combi (ThermoFisher Scientific, Waltham, MA) dispenser. After the assay plates were incubated at a 37C and 5% CO2 for 4 hr, 23 nL of compounds dissolved in DMSO, positive controls or DMSO only was transferred to the assay plate by a Pintool station (Kalypsys, San Diego, CA), followed by addition of 1 uL of 17beta-estradiol in assay medium using a Flying Reagent Dispenser (Aurora Discovery, San Diego, CA). The plates were incubated at 37C and 5% CO2 for 18 hr. Then 1 uL of LiveBLAzerTM B/G FRET substrate was added using a Flying Reagent Dispenser, the plates were incubated at room temperature for 2 hours, and fluorescence intensity was measured by an Envision plate reader (PerkinElmer, Shelton, CT).
# On the % scale 0 is the no-effect control and ±100 the full control effect; potency means the concentration at half of the fitted maximal effect.
Compound,"activity, negative = inhibition",Potency
O=C(O)c1c2ccccc2cc2ccccc12,1.95% (inactive),
Nc1ccc(F)cc1F,3.11% [at 79.1 µM] (inactive),
CCc1cnc(C(=O)O)c(C(=O)O)c1,-7.37% [at 79.1 µM] (inactive),
C(/C=C/C=C/Nc1ccccc1)=Nc1ccccc1,-6.31% (inactive),
CC(C)Oc1ccccc1O,27.2% (inactive),
COc1ccc(/C=C/c2cc(OC)cc(=O)o2)cc1,-17.2% (inactive),
C=Cc1ccc(C=C)cc1,-8.67% [at 79.1 µM] (inactive),
O=C1C=CCCC1,13.8% [at 79.1 µM] (inactive),
C1=COCCC1,12.2% (inactive),
COc1cccc([C@H](O)C2CCN(CCc3ccc(F)cc3)CC2)c1OC,15.7% (inactive),
CC(C)C[C@H](NC(=O)[C@H](Cc1ccccc1)NC(=O)c1cnccn1)B(O)O,,67.4 nM [inconclusive] (active)
CCCCOc1ccc(N)cc1,-8.31% (inactive),
CC(C)=CCCC(C)C=O (stereo not given),12.8% (inactive),
COc1cc(CNC(=O)CCCC/C=C/C(C)C)ccc1O,14% (inactive),
COC(=O)Cc1cccc2ccccc12,20.1% (inactive),
CC(C)(C)NCC(O)COc1ccc(NC(=O)NC2CCCCC2)cc1 (stereo not given),6.91% (inactive),
CCCCCC1CCC(=O)O1 (stereo not given),19.3% (inactive),
N#CCCCC(C#N)CCC#N (stereo not given),12.2% (inactive),
CC1=C(C)C(=O)C(C(CCCCCC(=O)O)c2ccccc2)=C(C)C1=O (stereo not given),4.77% (inactive),
CCCCCCCCCCCCCCCCN,12.1% (inactive),

Compound,"activity, negative = inhibition",Potency
NC(=O)c1ccccc1,0.65% [at 79.1 µM] (inactive),
Cc1ccc(NC=O)c(C)c1,-15.8% (inactive),
Nc1ccc(C(=O)Oc2ccccc2)c(O)c1,7.75% (inactive),
CC(O)CN (stereo not given),-4.7% (inactive),
CCOc1ccc(NC(C)=O)cc1N,26.2% [at 79.1 µM] (inactive),
CCCOC(C)=O,12% (inactive),
COC=O,29% [at 6.71 µM] (inactive),
O=C(O)c1cc(C(=O)O)c(C(=O)O)cc1C(=O)O,-3.16% (inactive),
C1CCN(CN2CCCCC2)CC1,-14% (inactive),
CCCCCCCCCCCC(=O)OCC,-8% (inactive),
CC(C)CCCCCOC(=O)CS,-19.3% (inactive),
Cc1ccccc1CCO,8.14% (inactive),
CC1(C)CC(O)CC(C)(C)N1[O],-2.76% (inactive),
O=C(Cl)c1ccc(F)c(Cl)c1,-5.86% (inactive),
O=[N+]([O-])c1cccc(I)c1,6.14% (inactive),
CCCCCO,3.4% (inactive),
CCOC(=O)CC(O)(CC(=O)OCC)C(=O)OCC,-8.57% (inactive),
CCCCCCCCCCCCN1CCOCC1,-6.51% (inactive),
Clc1nc2ccccc2nc1Cl,29.1% [at 79.1 µM] (inactive),
Clc1cccc(C(c2ccc3nc[nH]c3c2)n2ccnc2)c1 (stereo not given),-29.3% (inactive),
